Screening data deposited in PubChem BioAssay by Sanford-Burnham Center for Chemical Genomics.
A selection: hits, their analogues and other compounds. The true share with any hit is near 4%.
HIF-2a block – blocks HIF-2a reporter activity; 786-0 RCC cells HIF-2a reporter, luciferase luminescence, overnight; inhibition, % at 18.8 µM; hit rate 0.72% among 360,000; AID 624352;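 active = inhibition of the luminescence signal of 40% or more relative to plate controls, in a single-dose primary screen at 18.75 µM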
TROY NFkB inh – inhibitors of TROY-dependent NF-kB signaling; Q293 LMP1-TROYcd NF-kB luciferase reporter, 4 h; inhibition, % at 10 µM; hit rate 0.98% among 360,000; AID 1347056;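 active = compounds whose plate-normalised and pattern-corrected inhibition of the luciferase reporter signal at the single screening dose is 50% or more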
TWEAK Fn14 block – blocks TWEAK-Fn14 interaction in a reporter cell assay; TWEAK-stimulated Fn14 reporter cells, luciferase luminescence, 8 h; inhibition, % at 10 µM; hit rate 2% among 360,000; AID 1159606; in the data active = inhibition above about 50%
CF NFkB inh – blocks PAF-induced NF-kB reporter in cystic fibrosis cells. KKLEB NF-kB-GFP reporter, GFP fluorescence overnight. inhibition, % at 5 µM. AID 588850. hit rate 0.86% among 360,000;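 active = at least 50% inhibition at 5 µM, scaled per plate between neutral and stimulator controls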;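 note: PAF is a Pseudomonas aeruginosa culture filtrate used as stimulus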
KKLEB tox – CF airway cell cytotoxicity counter-screen; KKLEB CF airway cells viability, ATPlite luminescence, overnight; stronger effect = lower value; cells stimulated with P. aeruginosa culture filtrate; activity change (cytotoxicity), % at 5 µM; hit rate 0.36% among 360,000; AID 602141;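 active = corrected activity change at or below -50% at 5 µM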
Peg3 prom inh – Peg3 promoter activity inhibition. HeLa PEG-Prom luciferase reporter, luminescence, overnight. inhibition, % at 20 µM. hit rate 1.7% among 360,000;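 active = inhibition of at least 50% at 20 µM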
A number is an active result; 0 = inactive; - = no result given.

SMILES	HIF-2a block	TROY NFkB inh	TWEAK Fn14 block	CF NFkB inh	KKLEB tox	Peg3 prom inh
CC1=NN(c2nc(-c3ccc(C)cc3)cs2)C(=O)C1N=Nc1ccccc1O (stereo not given)	0	0	62.2	0	0	0
N#CC1C=Cc2ccccc2N1C(=O)c1ccccc1 (stereo not given)	0	0	0	0	0	0
CSc1ccc(CN(C)CCc2ccccn2)cc1	0	0	0	0	0	0
c1ccc(-c2nnnn2-c2ccccc2)cc1	0	0	0	0	0	0
CCOCC(=O)Nc1nc2ccc(C)cc2s1	0	0	0	0	0	0
CCCCN(CC)CCNC(=O)c1cc2c(-c3ccc(Cl)cc3)nn(C)c2s1	0	0	0	0	0	102.7
O=C(Nc1ccc(NC(=O)c2cccs2)cc1)c1ccc2c(c1)OCO2	0	0	0	0	0	0
COCc1cc(C)nc(OCC(=O)N/N=C/c2ccc(-c3cc([N+](=O)[O-])ccc3Cl)o2)c1C#N	0	0	0	0	0	54
CC1CCCCN1Cc1ccc(-c2nnn(CC(=O)NC3CCCCC3)n2)cc1 (stereo not given)	0	0	0	0	0	0
Cc1ccc(NCC(=O)N/N=C\c2ccc[nH]2)cc1	0	69	89	0	0	0
COc1ccc(S(=O)(=O)N2CCC(C(=O)Nc3nnc(C)s3)CC2)cc1OC	0	0	0	0	0	0
COc1cc(/C=N/Nc2ccccn2)ccc1O	0	87.5	63.1	0	0	0
COc1ccc(S(=O)(=O)NNC(=O)c2cc3c4ccccc4n(C)c3s2)cc1	0	0	0	0	0	0
N#C/C(=C\c1ccccc1O)C(=O)Nc1cccnc1	0	0	0	0	0	0
N#CC1=C(N)N2C(=C(C#N)C13CCN(Cc1ccccc1)CC3)Nc1ccccc12	0	0	0	0	0	0
O=C(c1cc(-c2ccccc2)n[nH]1)N1CCc2c([nH]c3ccccc23)C1c1ccccn1 (stereo not given)	0	0	59	0	0	0
CCOC(=O)C1CCN(C(=O)c2cccc(S(=O)(=O)N3CCc4ccccc43)c2)CC1	0	0	0	0	0	0
O=C(N[C@H]1C/C=C\C[C@@H](CC(=O)N(CCO)Cc2ccccc2)C(=O)NC[C@H](c2ccccc2)OC1=O)OCC1c2ccccc2-c2ccccc21	0	0	51	0	0	75
CN(CC(=O)Nc1cccc(F)c1)C(=O)c1cc(-c2cccs2)nn1-c1ccccc1	0	0	0	0	0	56
Cc1ccc(C(=O)NC(=S)Nc2ccc(Oc3ccc(Cl)cc3)cc2)cc1	0	51	0	0	0	0
CC(C)(C)c1ccc(/C=C/C(=O)c2ccc(NC3=NCCCS3)cc2)cc1	0	0	61	0	0	0
Cc1cc(N(C)/N=C/c2ccccc2O)nc(-c2ccccc2O)n1	0	0	0	0	0	0
CCOC(=O)c1sc(NC(=O)c2ccc(S(=O)(=O)N3CCCCCC3)cc2)nc1-c1ccccc1	0	0	76.8	0	0	0
O=C(CCN1C(=O)/C(=C/c2ccc(F)cc2)SC1=S)NNC(=O)c1ccncc1	0	0	0	0	0	0
C#CCOCCOCCOCCNc1nc(N2CCN(C(=O)CCCCCCCCCCNC(=O)[C@H](CCC(=O)O)n3cc(CCCCCN)nn3)CC2)nc(N2CCN(C(=O)CCCCCCCCCCNC(=O)[C@@H]([C@H](C)O)n3cc(C)nn3)CC2)n1	0	0	0	0	0	0
SMILES	HIF-2a block	TROY NFkB inh	TWEAK Fn14 block	CF NFkB inh	KKLEB tox	Peg3 prom inh
Cc1ccc(C(=O)NCCn2cc(SCC(=O)Nc3cc(C)on3)c3ccccc32)cc1	0	73	84	0	0	0
CCc1ccc(NC(=O)C(CC)Sc2nc3cc4c(cc3c(=O)n2Cc2ccco2)OCO4)cc1 (stereo not given)	0	0	0	0	-62.7	0
COc1ccc(CC(=O)NNS(=O)(=O)c2ccc([N+](=O)[O-])cc2)cc1OC	0	0	0	0	0	0
CS(=O)(=O)c1ccc(Cl)c(NC(=O)CSc2nc3ccccc3c(=O)n2Cc2ccco2)c1	0	0	0	0	-54.3	0
O=c1[nH]c(C2CCN(S(=O)(=O)c3cccc(C(F)(F)F)c3)CC2)nc2c1nnn2Cc1cccc(F)c1	0	0	0	0	0	51
Cc1ccc(C(=O)N2CCCC(Nc3ccc(F)c(F)c3)C2)cn1 (stereo not given)	0	0	0	0	0	0
Cc1nnc(Sc2cc(NCCO)c([N+](=O)[O-])c3nonc23)s1	0	0	0	0	0	0
CCOC(=O)c1ccc(NC(=O)c2nc[nH]c2C(=O)NCCCNC(=O)c2[nH]cnc2C(=O)Nc2ccc(C(=O)OCC)cc2)cc1	0	0	0	0	0	0
COc1ccccc1-c1sc2ccccc2c1-c1ccc(OCCN2CCCCC2)cc1	0	0	0	0	0	91
Cc1coc(NC(=O)CSc2nc(-c3ccc(Cl)cc3)cc(C(F)(F)F)c2C#N)n1	0	0	0	0	0	60
CCOC(=O)c1sc(NC(=O)c2ccc(S(=O)(=O)N3CCCCC3)cc2)nc1-c1ccccc1	0	0	71.3	0	0	0
Cc1cc(C(=O)NN=Cc2ccc(-c3ccc(F)cc3)o2)c(C)o1	0	0	0	0	0	0
CCC(C)c1ccc(NC(=O)c2ccco2)cc1 (stereo not given)	0	0	66	0	0	0
CCN(CC(=O)Nc1ccc(NC(C)=O)cc1)C(=O)C1CC(=O)N(CCc2ccc(OC)c(OC)c2)C1 (stereo not given)	0	0	0	0	0	0
O=C1N[C@@H](Cc2ccccc2)C(=O)N2[C@@H]1C[C@@]1(Br)c3ccccc3N(S(=O)(=O)c3ccccc3)[C@@H]21	0	0	0	0	0	0
CC(C)CCn1c(Sc2nc3ccccc3o2)nc2c1c(=O)[nH]c(=O)n2C	0	0	67	0	0	0
COc1cc(C2Nc3ccccc3C(=O)N2c2ccc3c(c2)OCCO3)ccc1OCC(C)C (stereo not given)	0	0	67	0	0	0
Cc1ccc(NC(=O)c2cc(S(=O)(=O)NCCC3=CCCCC3)ccc2F)cc1	0	0	57.4	0	0	0
CCC(=O)NC(c1cccs1)c1ccc2cccnc2c1O (stereo not given)	0	0	0	0	0	0
Cc1cc([N+](=O)[O-])ccc1NC(=O)CN1CCN(Cc2ccccc2)CC1	0	0	0	0	0	0
CSCCC(NS(=O)(=O)c1ccc2c(c1)oc(=O)n2C)C(=O)NC1CCN(Cc2ccccc2)CC1 (stereo not given)	0	0	0	0	0	0
O=C(Cc1ccccc1)Nc1cccnc1	0	0	0	0	0	0
COc1cccc(/C=N/Nc2nccnc2Cl)c1O	0	0	65.4	0	0	53.4
COc1ccc(/C=C2\SC(N)=NC2=O)cc1	0	0	0	0	0	0
COC(=O)[C@H](C)NC(=O)NCc1ccco1	0	0	0	0	0	0
CCCCN1C=C(C(=O)OC)C(c2ccccc2Cl)C(C(=O)OC)=C1	0	0	0	0	0	0
